Data reported in PubChem BioAssay (Tox21).
Values without a mark were called inactive. Records with an inconclusive call do not appear. A call without a number means that no potency is given here. The source made the active and inactive calls. Unless noted, the call rests on the fitted dose curve; in most records, active means well fitted curve in the direction sought with a large enough effect in the repeat runs; inconclusive means weak or mixed curves; inactive means no such curve, though single readings can be large; an effect the other way counts as inactive or inconclusive.

Columns and labels:
[1] = qHTS assay to identify small molecule agonists of the estrogen receptor alpha (ER-alpha) signaling pathway in the presence of an antagonist - cell viability counter screen (AID 1259386);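 further: series mostly up to about 92 µM; cells exposed to compounds for 22 h at 37 °C before the viability read; nearly all actives have a fitted effect of over 30% in size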
In short: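 The test measures whether compounds kill ER-alpha reporter cells (VM7Luc4E2) under antagonist co-treatment (ICI-182,780, 10.0nM). Fluorescence from CellTiter-Fluor is read after a 22hr exposure.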

[2] = molecular target: Progesterone receptor (Homo sapiens) (UniProt P06401); assay: qHTS assay to identify small molecule agonists of the progesterone receptor (PR) signaling pathway (AID 1346784; calls by dose curve; further: nearly all actives have a fitted effect of over 30% in size)
Chain of Progesterone receptor (Homo sapiens) (P06401 whole entry, looked up): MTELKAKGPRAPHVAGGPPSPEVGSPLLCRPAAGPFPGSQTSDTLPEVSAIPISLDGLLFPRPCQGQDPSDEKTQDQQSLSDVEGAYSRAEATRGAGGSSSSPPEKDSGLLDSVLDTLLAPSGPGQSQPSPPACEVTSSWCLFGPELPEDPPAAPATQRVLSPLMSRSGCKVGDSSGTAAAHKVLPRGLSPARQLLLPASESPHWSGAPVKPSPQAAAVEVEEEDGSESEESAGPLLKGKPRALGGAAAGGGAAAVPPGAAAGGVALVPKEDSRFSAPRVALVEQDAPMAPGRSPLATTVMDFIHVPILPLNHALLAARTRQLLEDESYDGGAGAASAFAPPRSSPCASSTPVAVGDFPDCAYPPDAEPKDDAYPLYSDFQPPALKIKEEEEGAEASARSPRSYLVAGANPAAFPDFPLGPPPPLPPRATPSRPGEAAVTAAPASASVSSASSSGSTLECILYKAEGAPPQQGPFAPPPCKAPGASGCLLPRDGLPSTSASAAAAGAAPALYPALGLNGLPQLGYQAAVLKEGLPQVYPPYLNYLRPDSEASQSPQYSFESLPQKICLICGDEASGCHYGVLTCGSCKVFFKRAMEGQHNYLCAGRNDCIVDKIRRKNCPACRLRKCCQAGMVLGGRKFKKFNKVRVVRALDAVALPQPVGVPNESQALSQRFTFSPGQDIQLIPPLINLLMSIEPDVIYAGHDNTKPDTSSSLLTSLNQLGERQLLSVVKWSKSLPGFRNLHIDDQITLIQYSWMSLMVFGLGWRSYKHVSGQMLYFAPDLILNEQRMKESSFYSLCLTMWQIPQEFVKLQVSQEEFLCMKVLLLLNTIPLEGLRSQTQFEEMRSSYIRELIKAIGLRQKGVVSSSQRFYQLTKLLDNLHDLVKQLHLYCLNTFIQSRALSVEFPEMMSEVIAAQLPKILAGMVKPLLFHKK
In short: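 PR-UAS-bla HEK 293T cells carrying a UAS-driven beta-lactamase reporter were seeded in medium with 2% charcoal-stripped FBS, preincubated 6 hr at 37C, then exposed to compounds in DMSO for 16 hr; agonism was read by LiveBLAzer B/G FRET fluorescence.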

[3] = molecular target: Progesterone receptor (Homo sapiens) (UniProt P06401); assay: qHTS assay to identify small molecule antagonists of the progesterone receptor (PR) signaling pathway (AID 1346795; active means well fitted inhibition curve with a large enough effect in the signal ratio in the repeat runs, not every such curve was filed as active; the % refers to the signal ratio)
In short: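 PR-UAS-bla HEK293T cells carrying a UAS-driven beta-lactamase reporter were plated in medium with 2% charcoal-stripped FBS and rested 6 hr at 37C. Compounds were added with 1 nM R5020 (final) for 16 hr, then FRET substrate loaded 2 hr at room temperature.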

[4] = qHTS assay to identify small molecule antagonists of the progesterone receptor (PR) signaling pathway - cell viability counter screen (AID 1346798); further: series mostly up to about 92 µM; nearly all actives have a fitted effect of over 50% in size
In short: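 PR-UAS-bla HEK293T cells in medium with 2% charcoal-stripped FBS were treated with compounds plus R5020 for 16 hr at 37C. Cell viability was then read by CellTiter-Glo luminescence after 30 min at room temperature in the same wells.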

[5] = qHTS assay to identify small molecule agonists of the progesterone receptor (PR) signaling pathway - cell viability counter screen (AID 1346799; calls by dose curve; further: nearly all actives have a fitted effect of over 45% in size)
In short: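 PR-UAS-bla HEK293T cells, 3,000 per well in medium with 2% charcoal-stripped FBS, were preincubated 6 hr at 37C, then exposed to compounds for 16 hr; viability was read as CellTiter-Glo luminescence after 30 min at room temperature.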

[6] = qHTS assay to identify small molecule antagonists of the TGF-beta/Smad signaling pathway - cell viability counter screen (AID 1346824); further: nearly all actives have a fitted effect of over 50% in size
In short: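 Cytotoxicity counter-screen run in the same wells as the beta-lactamase Smad reporter read: CellTiter-Glo luminescence after 30 min at room temperature. HEK 293T SBE-bla cells had 5 hr compound exposure at 37 C with TGF-beta1 (0.25 ng/mL stock).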

[7] = qHTS assay to identify small molecule agonists of the TGF-beta/Smad signaling pathway - cell viability counter screen (AID 1346829); further: top concentration of the series differs between compounds; nearly all actives have a fitted effect of over 45% in size
In short: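 Tox21 qHTS format: SBE-bla HEK 293T cells treated with DMSO-dissolved compounds for 5 hr; CellTiter-Glo luminescence after 30 min at room temperature.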

[8] = qHTS assay to identify small molecule agonists of the TGF-beta/Smad signaling pathway (AID 1346859; active means well fitted activation curve with a large enough effect in the signal ratio in the repeat runs, not every such curve was filed as active; the % refers to the signal ratio; further: series mostly up to about 77 µM)
In short: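 HEK 293T cells stably carrying a beta-lactamase reporter driven by the Smad binding element were seeded overnight, exposed to DMSO-dissolved compounds for 5 hr at 37 C, 5% CO2, then loaded with FRET substrate for 2 hr at room temperature.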

[9] = molecular target: Thyrotropin-releasing hormone receptor (Homo sapiens) (UniProt P34981); assay: qHTS assay to identify small molecule antagonists of the thyrotropin-releasing hormone receptor (TRHR) signaling pathway (AID 1346877; active means well fitted inhibition curve with a large enough effect in the repeat runs, not every such curve was filed as active; further: series mostly up to about 51 µM)
Chain of Thyrotropin-releasing hormone receptor (Homo sapiens) (P34981 whole entry, looked up): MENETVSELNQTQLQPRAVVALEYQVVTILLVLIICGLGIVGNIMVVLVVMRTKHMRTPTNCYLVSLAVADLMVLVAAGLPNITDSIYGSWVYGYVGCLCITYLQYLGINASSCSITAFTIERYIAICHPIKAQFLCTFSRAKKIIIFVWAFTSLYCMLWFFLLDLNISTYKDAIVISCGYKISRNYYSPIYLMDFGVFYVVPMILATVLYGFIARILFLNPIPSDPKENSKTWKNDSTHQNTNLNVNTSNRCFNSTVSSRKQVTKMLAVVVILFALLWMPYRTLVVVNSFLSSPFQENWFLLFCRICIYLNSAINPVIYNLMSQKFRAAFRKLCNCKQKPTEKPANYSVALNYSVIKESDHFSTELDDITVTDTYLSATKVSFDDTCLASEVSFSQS
In short: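 Overnight-plated (18 h, 37 °C) HEK293 cells expressing TRHR were dye-loaded 2 h, treated with compound, then stimulated with TRH at 1 nM final. Fluorescence intensity was captured every second for 3 min.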

[10] = molecular target: Thyrotropin-releasing hormone receptor (Homo sapiens) (UniProt P34981); assay: qHTS assay to identify small molecule agonists of the thyrotropin-releasing hormone receptor (TRHR) signaling pathway (AID 1346891; calls by dose curve; further: series mostly up to about 58 µM)
In short: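 TRHR-expressing HEK293 cells were plated 18 h at 37 °C/5% CO2, loaded with calcium dye 2 h at 37 °C, then given compound in DMSO; fluorescence was read kinetically for 3 min at 1 s intervals.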

[11] = Human pregnane X receptor (PXR) small molecule agonists, qHTS cell viability counter screen (AID 1346977); further: nearly all actives have a fitted effect of over 50% in size
In short: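 PXR-Luc HepG2 cells in medium with 5% charcoal-stripped FBS were pre-incubated 5hr, then exposed to compounds for 24hr at 37C. Viability was read in the same wells by CellTiter-Fluor fluorescence, reagent added after 23hr with a 1hr incubation.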

[12] = Caspase-3/7 induction in HepG2 cells by small molecules, qHTS assay (AID 1346978); further: nearly all actives have a fitted effect of over 15% in size
In short: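 Caspase-3/7 induction was measured by Caspase-Glo 3/7 luminescence (30 min, room temperature) after a 17 hr compound exposure of wild-type HepG2 cells seeded at 2,000 per well and pre-incubated 5 hr.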

[13] = Caspase-3/7 induction in CHO-K1 cells by small molecules, qHTS cell viability counter screen (AID 1346979); further: nearly all actives have a fitted effect of over 35% in size
In short: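 Wild-type CHO-K1 cells were seeded at 1,500 per well, rested 5hr at 37 C, then exposed to compounds in DMSO. After 16hr, CellTiter-Fluor reagent was added and fluorescence read 1hr later as the viability measure.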

[14] = Caspase-3/7 induction in CHO-K1 cells by small molecules, qHTS assay (AID 1346980); further: nearly all actives have a fitted effect of over 15% in size
In short: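 Luminescent Caspase-Glo 3/7 read (30min, room temperature) quantified apoptosis induction. Cells were wild-type CHO-K1, treated with compound for 17hr at 37 C and 5% CO2.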

[15] = molecular target: Nuclear receptor subfamily 1 group I member 2 (Homo sapiens) (UniProt O75469); assay: Human pregnane X receptor (PXR) small molecule agonists, qHTS assay (AID 1346982); further: nearly all actives have a fitted effect of over 35% in size; further: potency means the concentration at half of the fitted maximal effect
Chain of Nuclear receptor subfamily 1 group I member 2 (Homo sapiens) (O75469 whole entry, looked up): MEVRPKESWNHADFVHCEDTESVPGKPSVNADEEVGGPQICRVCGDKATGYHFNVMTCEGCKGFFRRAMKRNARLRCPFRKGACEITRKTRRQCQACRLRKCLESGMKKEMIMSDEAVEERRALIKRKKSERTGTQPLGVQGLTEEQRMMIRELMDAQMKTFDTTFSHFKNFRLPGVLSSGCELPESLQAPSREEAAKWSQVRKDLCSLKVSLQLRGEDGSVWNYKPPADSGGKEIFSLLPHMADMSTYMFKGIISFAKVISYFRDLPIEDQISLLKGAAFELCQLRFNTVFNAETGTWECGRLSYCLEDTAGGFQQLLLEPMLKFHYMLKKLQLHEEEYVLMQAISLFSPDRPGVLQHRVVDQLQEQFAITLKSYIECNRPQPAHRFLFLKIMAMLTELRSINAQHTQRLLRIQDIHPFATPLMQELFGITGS
In short: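 Stable HepG2 line reporting PXR-mediated CYP3A4 expression via luciferase. Treatment: 24 hr with compounds in DMSO at 37 C. Detection: ONE-Glo luminescence.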

[16] = molecular target: Acetylcholinesterase (Homo sapiens) (UniProt P22303); assay: Acetylcholinesterase (AChE) small molecule antagonists: colormetric cell-based qHTS assay (AID 1347395; calls by dose curve; further: nearly all actives have a fitted effect of over 30% in size)
Chain of Acetylcholinesterase (Homo sapiens) (P22303 whole entry, looked up): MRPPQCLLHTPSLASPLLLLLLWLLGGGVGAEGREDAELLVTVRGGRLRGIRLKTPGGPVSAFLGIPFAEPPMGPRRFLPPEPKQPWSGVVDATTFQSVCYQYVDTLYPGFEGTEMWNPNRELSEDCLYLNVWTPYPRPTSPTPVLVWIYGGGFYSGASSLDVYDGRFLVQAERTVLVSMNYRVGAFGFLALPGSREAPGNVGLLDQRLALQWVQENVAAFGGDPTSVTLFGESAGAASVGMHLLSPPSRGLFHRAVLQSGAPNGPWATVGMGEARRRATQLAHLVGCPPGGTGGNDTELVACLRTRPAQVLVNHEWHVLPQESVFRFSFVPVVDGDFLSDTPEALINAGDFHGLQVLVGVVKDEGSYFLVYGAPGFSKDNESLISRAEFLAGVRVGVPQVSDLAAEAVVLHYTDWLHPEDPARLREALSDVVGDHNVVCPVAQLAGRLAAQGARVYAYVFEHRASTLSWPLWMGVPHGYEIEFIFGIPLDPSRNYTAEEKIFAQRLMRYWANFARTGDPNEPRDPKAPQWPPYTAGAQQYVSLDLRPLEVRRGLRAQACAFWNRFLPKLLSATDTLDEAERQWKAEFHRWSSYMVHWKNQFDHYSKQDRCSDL
In short: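 SH-SY5Y cells, plated overnight at 37 C, were exposed to compounds for 30 min at 37 C and 5% CO2. Acetylthiocholine plus DTNB was then added, and thiocholine from endogenous AChE was quantified colorimetrically after 90 min at 37 C.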

[17] = Caspase-3/7 induction in HepG2 cells by small molecules, qHTS cell viability counter screen (AID 1346981); further: series mostly up to about 92 µM; nearly all actives have a fitted effect of over 30% in size
In short: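 Treatment of HepG2 cells with DMSO-delivered compounds ran 16 hr at 37 C following a 5-hr pre-incubation of 2,000 cells/well. CellTiter-Fluor fluorescence, read after 1 hr, served as the viability measure in a qHTS format.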

[18] = molecular target: Nuclear receptor subfamily 1 group I member 2 (Rattus norvegicus) (UniProt Q9R1A7); assay: Rat pregnane X receptor (rPXR) activation by small molecules, qHTS assay (AID 1346983); conditions: rPXR luciferase reporter cells, One-Glo luminescence, 24 h; stronger effect = higher value; further: nearly all actives have a fitted effect of over 20% in size
Chain of Nuclear receptor subfamily 1 group I member 2 (Rattus norvegicus) (Q9R1A7 whole entry, looked up): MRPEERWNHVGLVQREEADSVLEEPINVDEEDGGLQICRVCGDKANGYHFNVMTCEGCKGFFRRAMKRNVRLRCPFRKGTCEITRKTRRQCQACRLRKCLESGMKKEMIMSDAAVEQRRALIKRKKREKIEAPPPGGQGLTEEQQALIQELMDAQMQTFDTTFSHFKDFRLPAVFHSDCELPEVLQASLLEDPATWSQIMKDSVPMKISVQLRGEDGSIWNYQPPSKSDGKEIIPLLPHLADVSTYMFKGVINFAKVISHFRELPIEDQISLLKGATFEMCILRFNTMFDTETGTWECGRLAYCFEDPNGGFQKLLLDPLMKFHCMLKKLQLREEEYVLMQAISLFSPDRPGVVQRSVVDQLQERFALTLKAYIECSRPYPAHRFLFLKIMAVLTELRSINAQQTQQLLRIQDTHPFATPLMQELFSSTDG
In short: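 Luminescent readout (One-Glo luciferase, 30 min room temperature) followed 24 hr compound treatment at 37 C of rPXR cells plated 2,000 per well and preincubated 5hr; qHTS format with compounds delivered in DMSO.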

[19] = molecular target: Nuclear receptor subfamily 1 group I member 2 (Homo sapiens) (UniProt O75469); assay: CYP3A4 induction through human pregnane X receptor (PXR) by small molecules, qHTS assay (AID 1346984); further: nearly all actives have a fitted effect of over 40% in size
In short: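 After 24 h at 37C with compound, DPX-2 cells (HepG2, co-transfected PXR response element and CYP3A4 promoter-luciferase) got 3uM final P450-Glo Luciferin-IPA for 3 h; One-Glo luminescence followed.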

[20] = molecular target: Nuclear receptor subfamily 1 group I member 2 (Homo sapiens) (UniProt O75469); assay: Human pregnane X receptor (PXR) activation by small molecules, qHTS assay (AID 1346985); further: nearly all actives have a fitted effect of over 40% in size
In short: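 DPX-2 cells (HepG2 co-transfected with a PXR response element and a CYP3A4-promoter luciferase construct) were seeded at 2,000 per well, rested 5 hr at 37C, then exposed to DMSO-dissolved compounds for 24 hr. Activation was read as luciferase luminescence.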

Row | SMILES | Potency [1] | Potency [2] | Potency [3] | Potency [4] | Potency [5] | outcome [6] | Potency [7] | outcome [8] | Potency [9] | outcome [10] | Potency [11] | outcome [12] | Potency [13] | outcome [14] | Potency [15] | Potency [16] | Potency [17] | max activation [18] | Potency [19] | Potency [20]
1 | O=C(Cl)C(Cl)(Cl)Cl | inactive | inactive | inactive | inactive | inactive | inactive | inactive | inactive | inactive | inactive | inactive | inactive | inactive | inactive | 43.5 µM (active) | inactive | – | – | – | –
2 | CC(C)(C)C(=O)C(Cl)Cl | inactive | inactive | inactive | inactive | inactive | inactive | inactive | inactive | inactive | inactive | inactive | inactive | inactive | inactive | inactive | inactive | inactive | – | – | –
3 | O=C(NC(O)C(Cl)(Cl)Cl)NC(O)C(Cl)(Cl)Cl (stereo not drawn) | inactive | inactive | inactive | inactive | inactive | inactive | inactive | inactive | inactive | inactive | inactive | inactive | inactive | inactive | inactive | inactive | inactive | -0.374% | inactive | inactive
4 | CCN(CCO)CCn1c(Cc2ccccc2)nc2c1c(=O)n(C)c(=O)n2C | inactive | inactive | inactive | inactive | inactive | inactive | inactive | inactive | inactive | inactive | inactive | inactive | inactive | inactive | inactive | inactive | – | – | – | –
5 | CC1NCCOC1c1ccccc1 (stereo not drawn) | inactive | inactive | inactive | inactive | inactive | inactive | inactive | inactive | inactive | inactive | inactive | inactive | inactive | inactive | inactive | inactive | inactive | -1.57% | inactive | inactive
6 | BrCCc1ccccc1 | inactive | inactive | inactive | inactive | inactive | inactive | inactive | inactive | inactive | inactive | inactive | inactive | inactive | inactive | inactive | inactive | inactive | – | – | –
7 | O=C(Cl)OCc1ccccc1 | inactive | inactive | inactive | inactive | inactive | inactive | inactive | inactive | inactive | inactive | inactive | inactive | inactive | inactive | inactive | inactive | inactive | – | – | –
